Assay results taken from the supplement of paper PMC11732987, “Enantioselective OTUD7B fragment discovery through chemoproteomics screening and high-throughput optimisation” (Communications Chemistry, 2025).

Columns and labels:
Test in all cases: log2 ratio of Biotin-Ahx-Ub-VS probe labelling (fragment/DMSO); higher = less target engagement (more negative = stronger competition), active = hit call of the paper (q ≤ 0.05, log2 ratio ≤ -1)
Details in all cases: compound concentration: 200 uM; treatment time: 3 h
USP19 = target: T1, USP19 (UniProt O94966)
T1 sequence (whole entry): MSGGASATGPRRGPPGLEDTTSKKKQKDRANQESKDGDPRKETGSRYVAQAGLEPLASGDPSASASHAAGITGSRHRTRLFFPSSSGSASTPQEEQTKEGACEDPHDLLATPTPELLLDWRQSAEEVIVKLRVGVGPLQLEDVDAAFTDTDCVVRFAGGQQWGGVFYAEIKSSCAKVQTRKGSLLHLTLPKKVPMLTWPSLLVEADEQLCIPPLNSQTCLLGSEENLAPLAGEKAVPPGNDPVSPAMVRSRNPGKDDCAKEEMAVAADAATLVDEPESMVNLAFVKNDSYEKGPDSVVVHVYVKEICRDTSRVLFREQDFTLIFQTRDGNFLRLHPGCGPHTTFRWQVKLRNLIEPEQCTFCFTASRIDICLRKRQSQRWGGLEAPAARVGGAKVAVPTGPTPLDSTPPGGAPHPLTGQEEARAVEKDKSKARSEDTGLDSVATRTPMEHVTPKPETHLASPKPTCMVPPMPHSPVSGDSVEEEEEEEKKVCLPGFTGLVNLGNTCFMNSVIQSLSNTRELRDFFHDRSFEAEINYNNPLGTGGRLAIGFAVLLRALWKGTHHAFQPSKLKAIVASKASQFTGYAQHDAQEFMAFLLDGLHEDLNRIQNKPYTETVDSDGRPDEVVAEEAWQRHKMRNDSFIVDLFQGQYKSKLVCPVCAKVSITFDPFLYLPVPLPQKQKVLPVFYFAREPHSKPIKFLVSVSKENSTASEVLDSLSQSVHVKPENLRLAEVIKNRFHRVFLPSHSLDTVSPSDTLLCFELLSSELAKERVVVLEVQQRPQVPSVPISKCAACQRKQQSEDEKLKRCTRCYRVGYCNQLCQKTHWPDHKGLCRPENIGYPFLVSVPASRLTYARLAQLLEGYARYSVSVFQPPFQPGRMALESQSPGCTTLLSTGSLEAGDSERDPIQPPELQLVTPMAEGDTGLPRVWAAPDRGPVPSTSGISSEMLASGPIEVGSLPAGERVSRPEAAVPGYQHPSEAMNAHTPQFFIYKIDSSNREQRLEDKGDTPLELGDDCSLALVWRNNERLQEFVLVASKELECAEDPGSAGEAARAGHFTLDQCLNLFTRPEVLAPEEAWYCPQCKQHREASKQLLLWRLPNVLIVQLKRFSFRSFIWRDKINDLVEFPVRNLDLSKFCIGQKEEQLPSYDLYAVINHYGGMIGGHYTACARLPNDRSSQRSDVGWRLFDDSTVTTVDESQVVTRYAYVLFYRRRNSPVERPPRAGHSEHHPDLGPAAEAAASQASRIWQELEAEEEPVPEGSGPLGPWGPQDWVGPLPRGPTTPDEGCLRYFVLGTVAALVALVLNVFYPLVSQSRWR
Method in brief: (§1)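 Average log2 ratios of fragment over vehicle were obtained by unpaired t-test from global-median-normalised Spectronaut label-free quantities. Proteins with ≥2 unique peptides were included. HEK293T lysate (495 µg per sample) was treated in triplicate with fragment at 200 µM or vehicle for 3 h, then with Biotin-Ahx-Ub-VS at 0.5 µM final for 1 h, and labelled DUBs were NeutrAvidin-enriched and run by diaPASEF LC-MS/MS.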

USP24 = USP24 (UniProt Q9UPU5)
Method in brief: as §1

USP25 = target: T2, USP25 (UniProt Q9UHP3)
T2 sequence (whole entry): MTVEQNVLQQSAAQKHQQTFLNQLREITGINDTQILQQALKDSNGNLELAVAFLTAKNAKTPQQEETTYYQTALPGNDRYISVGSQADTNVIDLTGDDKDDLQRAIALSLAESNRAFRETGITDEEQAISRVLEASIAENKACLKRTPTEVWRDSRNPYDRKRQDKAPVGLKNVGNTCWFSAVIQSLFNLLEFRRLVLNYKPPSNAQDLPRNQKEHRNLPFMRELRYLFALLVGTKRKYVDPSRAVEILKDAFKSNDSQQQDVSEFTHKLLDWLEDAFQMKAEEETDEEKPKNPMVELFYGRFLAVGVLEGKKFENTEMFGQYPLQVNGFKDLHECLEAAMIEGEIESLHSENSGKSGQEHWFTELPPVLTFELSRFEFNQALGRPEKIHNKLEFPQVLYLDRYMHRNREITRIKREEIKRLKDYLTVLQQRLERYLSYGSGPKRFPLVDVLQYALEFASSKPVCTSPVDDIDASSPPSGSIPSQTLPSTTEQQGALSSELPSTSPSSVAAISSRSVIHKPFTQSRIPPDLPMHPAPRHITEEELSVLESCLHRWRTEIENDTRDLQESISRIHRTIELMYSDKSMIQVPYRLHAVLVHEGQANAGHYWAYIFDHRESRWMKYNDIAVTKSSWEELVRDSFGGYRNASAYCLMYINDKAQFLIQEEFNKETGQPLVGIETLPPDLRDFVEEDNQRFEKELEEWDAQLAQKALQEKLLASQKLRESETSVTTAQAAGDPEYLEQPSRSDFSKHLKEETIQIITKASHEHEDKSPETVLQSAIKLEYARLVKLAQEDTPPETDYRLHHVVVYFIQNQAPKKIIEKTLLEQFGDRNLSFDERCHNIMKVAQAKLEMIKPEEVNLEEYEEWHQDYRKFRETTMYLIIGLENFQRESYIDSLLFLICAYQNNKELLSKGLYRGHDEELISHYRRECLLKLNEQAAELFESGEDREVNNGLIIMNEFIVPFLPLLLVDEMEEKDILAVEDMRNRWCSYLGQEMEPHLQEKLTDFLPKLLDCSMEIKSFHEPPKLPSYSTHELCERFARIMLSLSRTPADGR
Method in brief: as §1

USP28 = target: T3, USP28 (UniProt Q96RU2)
T3 sequence (whole entry): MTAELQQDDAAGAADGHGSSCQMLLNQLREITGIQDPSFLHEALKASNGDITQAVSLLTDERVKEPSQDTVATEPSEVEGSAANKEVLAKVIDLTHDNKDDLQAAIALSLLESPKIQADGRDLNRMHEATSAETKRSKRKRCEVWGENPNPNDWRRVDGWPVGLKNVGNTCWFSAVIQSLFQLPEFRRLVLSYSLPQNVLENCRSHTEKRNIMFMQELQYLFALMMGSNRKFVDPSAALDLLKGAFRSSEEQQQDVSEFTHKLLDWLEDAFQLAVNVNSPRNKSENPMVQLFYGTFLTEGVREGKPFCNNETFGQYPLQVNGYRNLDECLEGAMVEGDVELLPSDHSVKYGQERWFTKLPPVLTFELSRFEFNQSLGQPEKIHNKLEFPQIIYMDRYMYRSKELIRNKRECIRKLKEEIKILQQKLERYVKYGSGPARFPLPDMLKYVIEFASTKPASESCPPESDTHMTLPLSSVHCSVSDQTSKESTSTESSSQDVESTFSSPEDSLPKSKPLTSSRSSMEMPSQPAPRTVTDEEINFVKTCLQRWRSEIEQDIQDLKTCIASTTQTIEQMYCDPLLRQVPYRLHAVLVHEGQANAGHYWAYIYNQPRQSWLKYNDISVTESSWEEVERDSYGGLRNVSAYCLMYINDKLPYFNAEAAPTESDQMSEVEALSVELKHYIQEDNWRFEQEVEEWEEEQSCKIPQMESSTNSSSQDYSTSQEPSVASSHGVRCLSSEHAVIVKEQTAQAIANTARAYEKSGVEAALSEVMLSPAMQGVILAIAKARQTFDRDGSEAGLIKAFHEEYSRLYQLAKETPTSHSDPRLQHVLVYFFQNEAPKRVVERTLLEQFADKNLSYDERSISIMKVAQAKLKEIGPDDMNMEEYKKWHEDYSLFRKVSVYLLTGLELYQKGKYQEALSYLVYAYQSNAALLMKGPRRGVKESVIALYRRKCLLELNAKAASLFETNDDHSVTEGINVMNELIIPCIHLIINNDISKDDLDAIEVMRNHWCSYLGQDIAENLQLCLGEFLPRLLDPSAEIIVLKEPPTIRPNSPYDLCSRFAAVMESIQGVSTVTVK
Method in brief: as §1

Measured: log2 ratio of Biotin-Ahx-Ub-VS probe labelling

Chain of USP24 (Q9UPU5 whole entry): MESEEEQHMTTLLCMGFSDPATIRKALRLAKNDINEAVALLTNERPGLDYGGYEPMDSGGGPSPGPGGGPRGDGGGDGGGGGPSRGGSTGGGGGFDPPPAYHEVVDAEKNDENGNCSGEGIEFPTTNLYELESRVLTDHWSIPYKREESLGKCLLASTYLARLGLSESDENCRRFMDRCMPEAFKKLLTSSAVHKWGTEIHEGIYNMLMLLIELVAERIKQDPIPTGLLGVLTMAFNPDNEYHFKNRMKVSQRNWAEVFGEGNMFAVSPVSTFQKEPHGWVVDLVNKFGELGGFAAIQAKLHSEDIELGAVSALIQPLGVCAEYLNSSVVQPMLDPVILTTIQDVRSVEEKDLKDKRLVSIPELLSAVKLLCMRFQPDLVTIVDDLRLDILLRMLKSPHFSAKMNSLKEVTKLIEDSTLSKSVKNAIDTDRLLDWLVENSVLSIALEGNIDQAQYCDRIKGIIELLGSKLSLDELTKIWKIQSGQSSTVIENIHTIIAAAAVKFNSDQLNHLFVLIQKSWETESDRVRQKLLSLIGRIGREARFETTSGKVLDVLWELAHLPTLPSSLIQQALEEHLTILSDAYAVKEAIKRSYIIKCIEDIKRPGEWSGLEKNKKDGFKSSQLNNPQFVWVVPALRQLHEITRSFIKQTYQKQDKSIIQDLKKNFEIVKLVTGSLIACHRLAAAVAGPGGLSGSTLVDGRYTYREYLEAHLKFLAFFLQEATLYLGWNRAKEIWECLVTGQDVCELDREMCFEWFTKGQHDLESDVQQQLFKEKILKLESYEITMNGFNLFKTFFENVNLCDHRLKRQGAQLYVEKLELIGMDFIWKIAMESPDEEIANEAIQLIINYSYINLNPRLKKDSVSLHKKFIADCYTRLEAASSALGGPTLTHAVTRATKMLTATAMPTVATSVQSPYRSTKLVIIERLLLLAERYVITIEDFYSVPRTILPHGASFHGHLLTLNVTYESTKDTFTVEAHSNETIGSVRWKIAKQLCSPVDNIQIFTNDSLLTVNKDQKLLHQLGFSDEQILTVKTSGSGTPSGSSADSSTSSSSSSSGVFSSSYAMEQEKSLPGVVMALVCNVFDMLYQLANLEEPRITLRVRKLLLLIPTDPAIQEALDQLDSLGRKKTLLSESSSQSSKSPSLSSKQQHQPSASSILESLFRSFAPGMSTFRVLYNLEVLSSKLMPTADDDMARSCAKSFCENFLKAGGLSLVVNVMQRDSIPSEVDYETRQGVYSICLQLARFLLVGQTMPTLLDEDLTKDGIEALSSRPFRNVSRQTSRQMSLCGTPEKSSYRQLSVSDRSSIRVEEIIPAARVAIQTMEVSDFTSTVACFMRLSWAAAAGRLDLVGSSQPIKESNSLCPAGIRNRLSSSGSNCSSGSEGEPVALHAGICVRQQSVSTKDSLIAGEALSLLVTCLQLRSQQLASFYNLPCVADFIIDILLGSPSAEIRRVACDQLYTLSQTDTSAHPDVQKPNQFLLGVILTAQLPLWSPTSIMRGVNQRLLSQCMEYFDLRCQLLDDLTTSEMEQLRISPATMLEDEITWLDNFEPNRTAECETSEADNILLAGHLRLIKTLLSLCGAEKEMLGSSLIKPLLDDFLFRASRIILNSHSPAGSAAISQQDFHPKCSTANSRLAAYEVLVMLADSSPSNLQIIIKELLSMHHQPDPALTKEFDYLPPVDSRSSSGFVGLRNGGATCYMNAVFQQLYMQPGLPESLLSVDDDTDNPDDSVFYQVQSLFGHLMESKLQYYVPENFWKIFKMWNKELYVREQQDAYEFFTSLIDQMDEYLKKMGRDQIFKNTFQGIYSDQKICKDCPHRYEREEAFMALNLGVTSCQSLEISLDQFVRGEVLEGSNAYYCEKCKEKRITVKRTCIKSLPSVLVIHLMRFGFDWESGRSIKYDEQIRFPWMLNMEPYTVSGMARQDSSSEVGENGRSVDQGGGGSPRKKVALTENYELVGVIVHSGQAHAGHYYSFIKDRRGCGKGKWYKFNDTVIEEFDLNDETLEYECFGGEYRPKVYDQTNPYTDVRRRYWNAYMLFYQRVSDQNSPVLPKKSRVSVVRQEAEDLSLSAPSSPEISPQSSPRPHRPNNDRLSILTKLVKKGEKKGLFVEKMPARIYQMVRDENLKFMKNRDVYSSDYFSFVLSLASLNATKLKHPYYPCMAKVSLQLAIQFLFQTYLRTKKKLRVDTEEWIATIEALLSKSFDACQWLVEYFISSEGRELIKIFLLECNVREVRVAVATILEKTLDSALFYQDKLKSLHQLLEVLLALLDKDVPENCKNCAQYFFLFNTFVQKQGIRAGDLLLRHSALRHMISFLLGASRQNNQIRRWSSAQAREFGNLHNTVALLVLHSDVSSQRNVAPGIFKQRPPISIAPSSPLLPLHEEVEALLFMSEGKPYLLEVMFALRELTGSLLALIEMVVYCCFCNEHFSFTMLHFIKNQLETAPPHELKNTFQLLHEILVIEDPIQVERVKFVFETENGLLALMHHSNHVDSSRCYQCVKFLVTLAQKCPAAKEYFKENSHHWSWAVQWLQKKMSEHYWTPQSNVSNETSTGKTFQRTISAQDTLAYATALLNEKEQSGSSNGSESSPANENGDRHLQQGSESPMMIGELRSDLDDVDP

Cc1ccc(CNC(=O)CCl)nc1C.Cl
inactive: USP19 -0.0635 | USP24 -0.467 | USP25 -0.436 | USP28 -0.456
